From paper PMC7862700, “An all-to-all approach to the identification of sequence-specific readers for epigenetic DNA modifications on cytosine”

Assays:
Experiment in all cases: DAPPL (digital affinity profiling via proximity ligation, sequencing); 10 mM Tris-HCl pH 7.5, 50 mM NaCl, 1 mM DTT, 4% glycerol, room temperature, 30 min; GST-TFs on glutathione beads, 16-mer random dsDNA library, 0.1% formaldehyde crosslink after washing; high values mean tight binding
Conditions in all cases: protein: recombinant; tags: N-terminal GST; dsDNA, one strand shown
[1] = biological target: T1, ERF (Homo sapiens, UniProt P50548 1-548)
T1 sequence: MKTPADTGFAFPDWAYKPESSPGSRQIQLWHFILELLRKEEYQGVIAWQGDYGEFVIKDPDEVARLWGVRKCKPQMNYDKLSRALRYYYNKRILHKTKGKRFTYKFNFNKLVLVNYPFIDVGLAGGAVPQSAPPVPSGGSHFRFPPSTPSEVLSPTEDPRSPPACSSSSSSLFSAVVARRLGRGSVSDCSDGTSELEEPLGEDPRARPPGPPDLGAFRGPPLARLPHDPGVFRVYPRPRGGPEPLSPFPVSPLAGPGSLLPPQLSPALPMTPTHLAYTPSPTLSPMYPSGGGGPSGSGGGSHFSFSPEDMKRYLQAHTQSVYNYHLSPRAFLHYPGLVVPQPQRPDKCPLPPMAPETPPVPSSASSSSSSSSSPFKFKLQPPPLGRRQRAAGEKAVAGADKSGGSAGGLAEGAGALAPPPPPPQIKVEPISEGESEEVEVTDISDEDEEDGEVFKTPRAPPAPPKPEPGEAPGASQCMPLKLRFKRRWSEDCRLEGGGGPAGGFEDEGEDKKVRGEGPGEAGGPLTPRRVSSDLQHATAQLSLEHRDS
In short: (§1)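 Each value of binding signal is a hexamer's read frequency for a factor divided by the same hexamer's frequency in the tag-only sample. Barcoded, bead-captured GST fusions of human transcription factors made in yeast were pooled with that sample and incubated with 200 nmole of a random double-stranded 16-mer DNA library in Tris/NaCl/DTT/glycerol buffer at room temperature for 30 min. Washing, 0.1% formaldehyde crosslinking, proximity ligation, PCR and Illumina NextSeq500 sequencing followed.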

[2] = biological target: T2, ETV3L (Homo sapiens, UniProt Q6ZN32 1-361)
T2 sequence: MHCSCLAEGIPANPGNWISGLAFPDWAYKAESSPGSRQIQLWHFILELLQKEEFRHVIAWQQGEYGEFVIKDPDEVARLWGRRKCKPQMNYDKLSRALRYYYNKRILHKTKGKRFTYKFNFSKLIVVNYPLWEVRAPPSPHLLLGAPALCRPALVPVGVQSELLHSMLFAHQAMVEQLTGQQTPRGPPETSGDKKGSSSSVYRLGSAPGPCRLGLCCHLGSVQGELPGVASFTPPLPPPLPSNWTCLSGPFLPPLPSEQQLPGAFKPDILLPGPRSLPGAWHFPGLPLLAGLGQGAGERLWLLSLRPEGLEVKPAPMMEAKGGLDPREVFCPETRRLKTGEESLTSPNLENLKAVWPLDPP
In short: as §1

[3] = biological target: T3, ETS2 (Homo sapiens, UniProt P15036 1-469)
T3 sequence: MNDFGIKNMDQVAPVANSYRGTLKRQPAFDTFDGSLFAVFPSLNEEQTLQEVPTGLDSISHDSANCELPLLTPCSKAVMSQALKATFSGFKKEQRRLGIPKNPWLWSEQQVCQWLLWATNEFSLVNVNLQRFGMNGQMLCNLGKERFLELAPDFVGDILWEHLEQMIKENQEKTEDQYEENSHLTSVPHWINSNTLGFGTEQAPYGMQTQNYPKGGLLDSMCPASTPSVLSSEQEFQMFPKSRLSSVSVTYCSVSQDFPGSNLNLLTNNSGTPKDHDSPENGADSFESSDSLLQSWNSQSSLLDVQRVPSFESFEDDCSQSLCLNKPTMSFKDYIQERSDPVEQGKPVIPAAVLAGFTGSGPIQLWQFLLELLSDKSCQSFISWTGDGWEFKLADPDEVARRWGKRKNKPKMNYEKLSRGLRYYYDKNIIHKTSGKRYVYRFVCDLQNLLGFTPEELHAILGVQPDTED
In short: as §1

[4] = biological target: T4, SPDEF (Homo sapiens, UniProt O95238 1-335)
T4 sequence: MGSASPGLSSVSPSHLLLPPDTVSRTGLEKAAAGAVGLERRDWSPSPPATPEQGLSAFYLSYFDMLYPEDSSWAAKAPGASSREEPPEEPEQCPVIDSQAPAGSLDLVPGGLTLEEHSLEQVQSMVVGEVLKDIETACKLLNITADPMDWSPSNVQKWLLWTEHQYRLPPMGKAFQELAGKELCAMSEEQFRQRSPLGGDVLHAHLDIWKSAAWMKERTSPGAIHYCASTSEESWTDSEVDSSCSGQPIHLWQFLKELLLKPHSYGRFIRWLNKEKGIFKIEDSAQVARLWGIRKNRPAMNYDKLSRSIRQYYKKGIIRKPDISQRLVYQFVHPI
In short: as §1

[5] = biological target: T5, ETV7 (Homo sapiens, UniProt Q9Y603 1-341)
T5 sequence: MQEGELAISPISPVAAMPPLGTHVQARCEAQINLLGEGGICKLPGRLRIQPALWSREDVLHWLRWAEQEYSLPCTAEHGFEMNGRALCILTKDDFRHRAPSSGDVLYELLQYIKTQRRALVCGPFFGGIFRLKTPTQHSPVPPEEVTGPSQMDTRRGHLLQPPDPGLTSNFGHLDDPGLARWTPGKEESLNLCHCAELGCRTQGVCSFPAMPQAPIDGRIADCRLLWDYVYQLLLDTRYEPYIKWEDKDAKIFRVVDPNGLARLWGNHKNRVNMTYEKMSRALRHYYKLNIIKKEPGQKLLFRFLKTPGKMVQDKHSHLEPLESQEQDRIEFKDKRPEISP
In short: as §1

[6] = biological target: T6, ELF5 (Homo sapiens, UniProt Q9UKW6-2 1-255)
T6 sequence: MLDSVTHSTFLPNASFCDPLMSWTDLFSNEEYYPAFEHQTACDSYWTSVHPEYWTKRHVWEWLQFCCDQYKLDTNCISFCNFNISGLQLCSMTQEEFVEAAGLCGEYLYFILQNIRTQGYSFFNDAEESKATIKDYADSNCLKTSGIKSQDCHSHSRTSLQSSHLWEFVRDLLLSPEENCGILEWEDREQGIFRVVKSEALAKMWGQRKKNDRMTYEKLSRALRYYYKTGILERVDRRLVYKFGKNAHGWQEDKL
In short: as §1

[7] = biological target: T7, ETV3 (Homo sapiens, UniProt P41162-2 1-143)
T7 sequence: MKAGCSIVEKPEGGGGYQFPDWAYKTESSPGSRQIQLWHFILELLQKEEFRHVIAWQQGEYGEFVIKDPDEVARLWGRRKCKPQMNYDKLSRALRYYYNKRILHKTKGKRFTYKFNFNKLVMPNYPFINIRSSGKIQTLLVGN
In short: as §1

[8] = biological target: ETV6 (Homo sapiens, UniProt P41212 1-452)
In short: as §1

Chain of ETV6 (P41212 whole entry): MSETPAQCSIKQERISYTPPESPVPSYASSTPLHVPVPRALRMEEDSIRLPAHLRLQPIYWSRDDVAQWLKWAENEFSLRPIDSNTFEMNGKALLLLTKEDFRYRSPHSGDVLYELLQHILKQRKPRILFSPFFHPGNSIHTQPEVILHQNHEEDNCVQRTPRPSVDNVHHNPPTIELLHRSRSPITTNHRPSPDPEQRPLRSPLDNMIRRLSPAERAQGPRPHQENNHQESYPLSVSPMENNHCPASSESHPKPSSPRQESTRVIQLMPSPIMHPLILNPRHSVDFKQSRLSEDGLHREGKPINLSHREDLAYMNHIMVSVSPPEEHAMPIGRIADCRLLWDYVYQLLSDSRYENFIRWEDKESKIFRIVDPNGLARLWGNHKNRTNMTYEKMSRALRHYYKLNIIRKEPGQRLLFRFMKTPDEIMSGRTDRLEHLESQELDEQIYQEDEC

| Sequence | binding signal [1] | binding signal [2] | binding signal [3] | binding signal [4] | binding signal [5] | binding signal [6] | binding signal [7] | binding signal [8] |
| --- | --- | --- | --- | --- | --- | --- | --- | --- |
| TTGATA | 1.24 fold enrichment (6-mer frequency, TF over GST control) | 1.27 fold enrichment (6-mer frequency, TF over GST control) | 1.15 fold enrichment (6-mer frequency, TF over GST control) | 1.13 fold enrichment (6-mer frequency, TF over GST control) | 1.23 fold enrichment (6-mer frequency, TF over GST control) | 1.21 fold enrichment (6-mer frequency, TF over GST control) | 1.25 fold enrichment (6-mer frequency, TF over GST control) | 1.14 fold enrichment (6-mer frequency, TF over GST control) |
| TATGGC | 1.25 fold enrichment (6-mer frequency, TF over GST control) | 1.23 fold enrichment (6-mer frequency, TF over GST control) | 1.2 fold enrichment (6-mer frequency, TF over GST control) | 1.27 fold enrichment (6-mer frequency, TF over GST control) | 1.26 fold enrichment (6-mer frequency, TF over GST control) | 1.23 fold enrichment (6-mer frequency, TF over GST control) | 1.31 fold enrichment (6-mer frequency, TF over GST control) | 1.29 fold enrichment (6-mer frequency, TF over GST control) |
| AATTTA | 1.27 fold enrichment (6-mer frequency, TF over GST control) | 1.25 fold enrichment (6-mer frequency, TF over GST control) | 1.18 fold enrichment (6-mer frequency, TF over GST control) | 1.12 fold enrichment (6-mer frequency, TF over GST control) | 1.28 fold enrichment (6-mer frequency, TF over GST control) | 1.26 fold enrichment (6-mer frequency, TF over GST control) | 1.22 fold enrichment (6-mer frequency, TF over GST control) | 1.33 fold enrichment (6-mer frequency, TF over GST control) |
| CTTGCC | 1.33 fold enrichment (6-mer frequency, TF over GST control) | 1.31 fold enrichment (6-mer frequency, TF over GST control) | 1.3 fold enrichment (6-mer frequency, TF over GST control) | 1.44 fold enrichment (6-mer frequency, TF over GST control) | 1.54 fold enrichment (6-mer frequency, TF over GST control) | 1.29 fold enrichment (6-mer frequency, TF over GST control) | 1.33 fold enrichment (6-mer frequency, TF over GST control) | 1.08 fold enrichment (6-mer frequency, TF over GST control) |
| TATCAC | 1.19 fold enrichment (6-mer frequency, TF over GST control) | 1.23 fold enrichment (6-mer frequency, TF over GST control) | 1.2 fold enrichment (6-mer frequency, TF over GST control) | 1.25 fold enrichment (6-mer frequency, TF over GST control) | 1.14 fold enrichment (6-mer frequency, TF over GST control) | 1.14 fold enrichment (6-mer frequency, TF over GST control) | 1.19 fold enrichment (6-mer frequency, TF over GST control) | 1.25 fold enrichment (6-mer frequency, TF over GST control) |
| TTCTGG | 1.35 fold enrichment (6-mer frequency, TF over GST control) | 1.23 fold enrichment (6-mer frequency, TF over GST control) | 1.19 fold enrichment (6-mer frequency, TF over GST control) | 1.23 fold enrichment (6-mer frequency, TF over GST control) | 1.21 fold enrichment (6-mer frequency, TF over GST control) | 1.22 fold enrichment (6-mer frequency, TF over GST control) | 1.2 fold enrichment (6-mer frequency, TF over GST control) | 1.32 fold enrichment (6-mer frequency, TF over GST control) |
| TGGCCT | 1.38 fold enrichment (6-mer frequency, TF over GST control) | 1.37 fold enrichment (6-mer frequency, TF over GST control) | 1.32 fold enrichment (6-mer frequency, TF over GST control) | 1.42 fold enrichment (6-mer frequency, TF over GST control) | 1.42 fold enrichment (6-mer frequency, TF over GST control) | 1.33 fold enrichment (6-mer frequency, TF over GST control) | 1.35 fold enrichment (6-mer frequency, TF over GST control) | 1.5 fold enrichment (6-mer frequency, TF over GST control) |
